Source: PubChem (National Center for Advancing Translational Sciences (NCATS))
Most compounds without a hit are left out; they make up all but 2.6% or so of the library.
A549 tox: kills or reduces viability of A549 cells in Nrf2 counter-screen; 390,000 tested, 0.16% active; A549 ARE-Fluc cells, CellTiter-Fluor viability, 18-24 h; Potency, µM (titrated, usually from 46 µM), most hits filed as inhibitors
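Cytotoxicity counterscreen: CellTiter-Fluor fluorescence was measured in A549 ARE_Fluc cells after 18-24 h of compound exposure in a concentration series. The subsequent BugLite luminescent read reports ARE-luciferase activity.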
AT treatment: candidate therapy for ataxia-telangiectasia; F2112 A-T fibroblasts, KAP-1 phosphorylation AlphaLISA; neocarzinostatin DNA damage 30 min before lysis; Potency, µM (series often up to 57.5 µM), hits mostly activators; 320,000 tested, 0.19% active; AID 485349; also: nearly all actives have a fitted effect of over 45% in size
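ATM-like activity read as KAP-1 phosphorylation via AlphaLISA donor/acceptor antibody pairs after lysis and 6 hr at 25C. Cells were ATM-null patient fibroblasts (F2112, hTERT), dosed 60 min, then exposed to the DSB inducer NCS for 30 min.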
Nrf2 inh: Nrf2 pathway inhibition; A549 ARE-Fluc reporter, luciferase luminescence, 18-24 h; Potency, µM (doses to about 46 µM), actives largely listed as inhibitors; 360,000 tested, 2.1% active; also: nearly all actives have a fitted effect of over 60% in size
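Two sequential reads on A549 ARE_Fluc cells exposed to compound for 18-24 h: a CellTiter-Fluor fluorescence read for viability, then a luciferase luminescence read for Nrf2/ARE activity.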
TCR act: activates T cell receptor signaling | primary human leukocytes, anti-CD3, IL-2 HTRF, 48 h | Potency, µM (highest dose often 9.22 µM), hits mostly activators | 330,000 tested, under 10 active
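TCR engagement came from a-CD3 beads alone, with compounds added to primary human leukocytes for 48 hr. Secreted IL-2 bridged europium cryptate- and d2-labelled anti-IL-2 antibodies, giving FRET emission at 665nm after 320nm excitation.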
Nrf2 activator: activates Nrf2 signaling; AREc32 ARE-luciferase reporter (MCF7-derived line), luminescence, 24 h; Potency, µM (top dose mostly 46.1 µM), hits mostly activators; 410,000 tested, 0.31% active; also: nearly all actives have a fitted effect of over 65% in size
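ARE-driven firefly luciferase activity in AREc32 cells measured after a 24 hr compound exposure at 37 deg C, using Steady-Glo reagent and a 30 min room-temperature hold.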
CCT chaperon mod: modulators of cytosolic chaperonin (CCT/TRiC) activity. AID 651819. purified chaperonin ATPase assay, HTRF ADP detection, 30 min. 360,000 tested, 0.3% active. activity change, % (concentration not given with the values), hits read low; in the data active = activity change below about -30%
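TRiC at 40 or 20 nM final (batch-dependent) in 30 mM Tris pH 7.4, 100 mM KCl, 5 mM MgCl2, 1 mM DTT, with compound at single 76 uM and 10 uM ATP, 30 min at 37 deg C. ADP detected by HTRF Transcreener, 665/615 ratio.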
Numbers stand for hits; . = inactive; ? = inconclusive; / = no result given; [ ] = dose if it differs, or a comment. Unless noted, calls follow the shape of the dose curve; as a rule, active = well fitted curve in the direction sought with a large enough effect; inconclusive = small, poorly fitted or top-dose-only effect, or another doubt; inactive = no such curve, though single readings can be large; an effect the other way counts as inactive or inconclusive.

SMILES	A549 tox	AT treatment	Nrf2 inh	TCR act	Nrf2 activator	CCT chaperon mod
O=C(Nc1cccc(Cl)c1)c1ccc(F)c(S(=O)(=O)N2CCN(c3ccccn3)CC2)c1	.	.	21µM	.	.	.
Cc1ccc2c(c1)C(N1CCCC1=O)CC(c1ccco1)N2 (stereo not given)	.	.	?	.	11µM	.
COC(=O)c1cc(Cl)ccc1NC(=O)CSc1ncc(S(=O)(=O)c2ccc(Br)cc2)c(=O)[nH]1	.	/	.	/	.	/
Cc1ccc(NC(=O)CCN2C(=O)C3CCCCC3C2=O)cc1[N+](=O)[O-] (stereo not given)	.	.	.	.	.	-52.7
CCCCCCCCC[n+]1cccc2c3ccccc3ccc21	?	.	9.2µM	.	.	.
COc1ccc(C(=O)Oc2cccc(Nc3ncnc4ccccc34)c2)cc1OC	.	.	?	.	.	.
Cc1ccn2c(Nc3ccc(F)cc3)c(-c3ccccn3)nc2c1	?	/	16.4µM	/	.	/
O=S(=O)(c1cccc(O)c1)N1CCN(S(=O)(=O)c2c(F)cccc2F)CC1	.	/	.	/	/	/
CSc1nnc(-c2ccccc2)c(-c2ccccc2)n1	.	.	.	.	.	.
CCN1c2ccccc2NC2C1C(C(C)=O)C(=O)N2c1ccc(Cl)cc1 (stereo not given)	.	.	?	.	.	.
COC(=O)CCc1nc2ccccc2[nH]c1=O	.	.	.	.	.	.
Cc1ccc[n+](Cc2ccc([N+](=O)[O-])cc2)c1	.	.	?	.	.	.
Cc1cc2c(s1)c1cnn(Cc3ccccc3)c(=O)c1n2C	.	/	?	/	/	/
C=C(C)Cn1c(SCC(=O)N/N=C/c2ccccc2OCC(=O)O)nnc1-c1ccc(Br)cc1	.	39.8µM	.	.	.	.
O=C(Nc1ccc(-c2nc3ccccc3o2)cc1)c1ccc(N2CCOCC2)c([N+](=O)[O-])c1	?	.	16.4µM	.	.	.
Cc1nn(C)c(Sc2ccccc2N)c1[N+](=O)[O-]	.	.	.	.	14µM	.
COc1ccc(CCNC(=O)c2nc(SCc3ccccc3F)ncc2Cl)cc1OC	.	/	16µM	/	.	/
CCCCCn1c(=O)[nH]c2cc(C(=O)N3CCN(c4ccc(C(C)=O)cc4)CC3)ccc2c1=O	.	.	21µM	.	.	.
COc1cccc(-c2ncc3ccccc3c2COC(=O)c2ccc(Br)cc2)c1	.	.	.	.	.	.
Cc1ccc(S(=O)(=O)N(C)CCCN(C)c2nc(-c3cccs3)nc3ccccc23)cc1	.	/	.	/	/	/
O=[N+]([O-])c1ccccc1S(=O)(=O)Oc1ccc(/C=N/n2cnnc2)cc1	?	.	.	.	?	.
Cc1cc(NC(=O)CCCSc2nc(-c3ccco3)cc(C(F)(F)F)n2)n(-c2ccccc2)n1	.	.	25.9µM	.	.	.
O=C(CN1C(=O)NC2(CCCCC2)C1=O)Nc1ccc(Cl)c(S(=O)(=O)N2CCOCC2)c1	.	.	23.1µM	.	.	.
O=C(NCc1ccc(Cl)cc1)c1cccc(S(=O)(=O)N2CCCC2)c1	.	.	.	.	.	.
COc1ccc(C(=O)c2sc(Nc3cccc(OC)c3)c(C(=O)Nc3cccc(C)c3C)c2N)cc1	?	.	23µM	.	.	.
SMILES	A549 tox	AT treatment	Nrf2 inh	TCR act	Nrf2 activator	CCT chaperon mod
COc1ccccc1NS(=O)(=O)c1cn(C)cn1	.	.	?	.	.	-53
CCN(CC(=O)Nc1ccccc1OC)C(=O)c1ccc2[nH]c3c(c2c1)CC(C)CC3 (stereo not given)	?	.	?	.	.	.
COc1cccc(Cc2nc3ccccc3nc2SCC(=O)Nc2cccc(C)c2)c1	.	/	/	/	.	/
O=C1NC(c2ccccc2)=C(c2nc3ccccc3s2)C(c2ccc(F)cc2)N1 (stereo not given)	?	.	16µM	.	.	.
Cc1cccc(-c2nc3scc(CCNS(=O)(=O)c4c(C)noc4C)n3n2)c1	.	/	/	/	.	/
COc1ccc(C2c3c(N)nc(CCc4ccccc4)nc3Oc3ccc4ccccc4c32)cc1OC (stereo not given)	.	/	?	/	/	/
